{
  "source": "PubChem BioAssay AID624489",
  "about": "(Broad Institute, 2012)",
  "note": "Entries with a potency or affinity are not part of this list. The source made the active and inactive calls.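 Rule for the calls: active = compounds with a falling luminescence curve whose half-maximal concentration is at most twice the top valid dose; inconclusive = flat fit between -70 and -30 percent, or poor fit; inactive = the rest.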",
  "data": [
    {"assay": "viability loss in MITF-independent A375 cells – cell-based, CellTiter-Glo luminescence, dry powder, set 2, counter-screen for MITF inhibitor project, dose response (AID 624489)", "details": "A375 melanoma viability, CellTiter-Glo ATP luminescence, 24 h; series mostly up to 35 µM", "values": [
      {"smiles": "C=CCNC1=C(NC(=O)c2ccccc2)C(=O)c2ccccc2C1=O", "outcome": "inactive"},
      {"smiles": "C=CCNC1=C(NCC=C)C(=O)c2ccccc2C1=O", "outcome": "inactive"},
      {"smiles": "COc1ccc(C2=C(NC(=O)c3ccc(OC)cc3-c3cccc(OC)c3)C(=O)c3ccccc3C2=O)cc1", "outcome": "inactive"},
      {"smiles": "O=C1C(NS(=O)(=O)c2ccc(Br)cc2)=C(N2CCN(c3ccccc3)CC2)C(=O)c2ccccc21", "outcome": "inactive"},
      {"smiles": "C=CCNC1=C(NS(=O)(=O)c2cccs2)C(=O)c2ccccc2C1=O", "outcome": "inactive"}
    ]}
  ]
}
